Out of some 1,300 compounds screened, about 290 (22%) were called active.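 How the source made its calls: active means inhibition above the mean of all tested compounds plus 3 SD (cut at about 19% in these data); inactive means the rest.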 The list is a sample of the results.
These compounds were tested on VIM-2 metallo-beta-lactamase (Pseudomonas aeruginosa) (assay: VIM-2 inhibitors in FRET format, confirmation, artefact control for selective VIM-2 inhibitor project, biochemical, epi-absorbance artifact exclusion (AID 1857;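 further: 0% = VIM-2 plus DMSO and 100% = no enzyme wells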)). Details: purified VIM-2, CCF2 FRET substrate hydrolysis; at 5.6 µM; stronger effect = higher value.

| SMILES | inhibition |
| --- | --- |
| Cc1cc([N+](=O)[O-])c(-c2ccc(/C=N/n3cnnc3)o2)cc1Cl | -0.73% (inactive) |
| Cc1cc(C)c2nc3nc(C)cc(C)c3c(N)c2c1 | -10.3% (inactive) |
| COc1cc(-c2nn3c(-c4cccc(C)c4)nnc3s2)cc(OC)c1OC | 22.2% (active) |
| CCOCCCNc1c(CC)c(C)c(C#N)c2nc3ccccc3n12 | 0.59% (inactive) |
| CCCc1ccc(OCCNC(=O)c2ccco2)cc1 | -1.44% (inactive) |
| COc1ccc(-c2nn3c(-c4ccccc4)nnc3s2)cc1OC | 1.85% (inactive) |
| CNC(=O)c1ccsc1NC(=O)c1ccc(S(=O)(=O)N2CCOCC2)cc1 | 37.1% (active) |
| COC(=O)c1ccc(-c2noc(CN(Cc3ccccn3)CC3CCCO3)n2)cc1 (configuration not stated) | -11.9% (inactive) |
| Clc1cc(-c2ccc(/C=N/n3cnnc3)o2)ccc1Br | -1.55% (inactive) |
| CC1CCCC(C)N1CCCNC(=O)c1cc2c(=O)n(C)c3ccccc3c2n1C (configuration not stated) | -7.42% (inactive) |
| CC(NS(=O)(=O)c1ccccc1)c1n[nH]c(=S)n1-c1ccccc1 (configuration not stated) | 38.4% (active) |
| CCN(CC)c1ccc2cc(C(N)=O)/c(=N\NC(=O)c3ccncc3)oc2c1 | 11.1% (inactive) |
| CCC1CCCCN1CCCNC(=O)c1cc2c(Cl)nc3ccccc3c2s1 (configuration not stated) | 3.62% (inactive) |
| O=C(COc1cc2oc(=O)c3c(c2cc1Cl)CCC3)NCCCN1CCOCC1 | -0.64% (inactive) |
| COc1nc(N=C(N)N)nc2c(C)cccc12 | -4.99% (inactive) |
| CC(=O)c1ccc(-c2ccc(Cn3c(C)nc4cc(N)c(C)nc43)cc2)cc1 | 42.1% (active) |
| CCOC(=O)N1CCN(C(=O)C2CCN(c3ncnc4c3sc3cccc(F)c34)CC2)CC1 | 1.58% (inactive) |
| COc1cc(/C=N/Nc2nn3cnnc3c3ccccc23)cc(OC)c1OC | 0.17% (inactive) |
| Cc1cc(-c2ccc(/C=N/n3cnnc3)o2)c([N+](=O)[O-])cc1C | -2.34% (inactive) |
| CCOc1cc(/C=C2\SC(N3CCCCC3)=NC2=O)ccc1O | 1.41% (inactive) |
| CCOc1cc(/C=C2\SC(N3CCCC(C)C3)=NC2=O)ccc1O (configuration not stated) | -2.85% (inactive) |
| COc1cc(NC(=O)C2=C(C)OCCS2)c(Cl)cc1C(=O)NCCN1CCN(C)CC1 | 2.07% (inactive) |
| C=CCn1c(-c2ccccc2OCC)n[nH]c1=S | 40.4% (active) |
| COc1ccc(Nc2cc(C)nc(-n3nc(C)cc3C)n2)cc1 | -53.5% (inactive) |
| O=C(NCCCN1CCOCC1)c1cnn2c(-c3ccccc3)cc(-c3ccccc3)nc12 | -2.83% (inactive) |
| CC(C)(C)CC(=O)Nc1nnc(SCC(=O)NCc2cccs2)s1 | 45.5% (active) |

| SMILES | inhibition |
| --- | --- |
| CCN1CCCC1CNC(=O)c1cc2c(=O)n(C)c3ccccc3c2n1C (configuration not stated) | -2.42% (inactive) |
| Nc1cccc2c1C(=O)N(Cc1nnc(-c3ccccc3Br)o1)C2=O | 29.6% (active) |
| CCc1cc(=O)oc2cc(C)cc(OCC(=O)N3CCC[C@@H]3C(=O)O)c12 | 32.9% (active) |
| Cc1nc2ccccc2c2oc(C(=O)NCCCN3CCC(C)CC3)cc12 | 1.71% (inactive) |
| Cc1cc(NCc2ccco2)n2c(nc3ccccc32)c1C#N | -12.9% (inactive) |
| Cc1ccc2nc(C)c3c(c2c1)N(c1ccccc1)CC3 | -1.46% (inactive) |
| Cn1c2ccccc2c(=O)c2c(O)cccc21 | -1.24% (inactive) |
| CN1CCN(c2ccc(NC(=O)c3ccc4c(c3)[nH]c(=O)n4Cc3ccc(F)cc3)cc2)CC1 | -0.35% (inactive) |
| COc1ccc(CCn2c(=N)c(C(=O)NCC3CCCO3)cc3c(=O)n4cccc(C)c4nc32)cc1OC (configuration not stated) | -3.31% (inactive) |
| Cn1c(-c2sccc2OCc2cccc(C(F)(F)F)c2)n[nH]c1=S | 58.2% (active) |
| Cc1ccc(Cl)cc1-c1ccc(/C=N/n2cnnc2)o1 | -0.56% (inactive) |
| COc1ccc(Cc2nnc(NS(=O)(=O)Cc3ccccc3)s2)cc1 | 29.2% (active) |
| O=c1[nH]c(-c2ccccc2)c(-c2ccccc2)[nH]1 | -3.81% (inactive) |
| CCN(CC)CCOc1ccc2c(c1)C(=NNC(=O)c1ccccn1)c1cc(OCCN(CC)CC)ccc1-2 | 2.33% (inactive) |
| CN(C)CCNc1ccc(-c2n[nH]c(=O)c3ccccc23)cc1[N+](=O)[O-] | -1.97% (inactive) |
| Cn1c(=O)c2c(nc(N3CCOCC3)n2CCNC2=NCCC2)n(C)c1=O | 1.09% (inactive) |
| O=C1Nc2cc(C(=O)N3CCC(N4CCCCC4)CC3)ccc2S/C1=C\c1ccccc1 | 53.6% (active) |
| CCN1CCN(C(=O)Cn2nc(C)n3c(cc4c(OC)cccc43)c2=O)CC1 | 1.55% (inactive) |
| Fc1ccc(-c2ccc(CNCc3ccccn3)o2)cc1Cl | -13.3% (inactive) |
| CCN1CCN(CCNC(=O)c2ccc3c(c2)NC(=O)/C(=C\c2ccc(OC)c(OC)c2)S3)CC1 | 31% (active) |
| Cc1cccn2c(=O)c(C=O)c(Nc3ccc(S(N)(=O)=O)cc3)nc12 | 2.01% (inactive) |
| NC(=O)C1CCN(C(=O)COc2ccc3c4c(c(=O)oc3c2)CCC4)CC1 | -2.54% (inactive) |
| COC(=O)c1c(NC(=O)c2ccc(S(=O)(=O)N3CCOCC3)cc2)sc2c1CCN(C(C)C)C2 | 1.2% (inactive) |
| O=C(NC(=S)Nc1ccccc1C(=O)O)c1ccc(-c2ccc(Br)cc2)o1 | 11.2% (inactive) |
| COc1ccc(/C=N/N(C)C2=NS(=O)(=O)c3ccccc32)cc1OC | -2.83% (inactive) |
| Nc1nnc2c(C(F)(F)F)nc3ccccc3n12 | 2.08% (inactive) |
